Our source for the outcome and AC50 values is PubChem BioAssay (EPA / NIEHS).

A word on the AC50: it is the midpoint of the concentration-response curve, whichever way the signal moves.

Records with an inconclusive call do not appear. Active and inactive are the calls of the source. How the source made its calls: active means hit-call score of the fitted dose curve at least 0.9, where 1 is the maximum; inconclusive means response in the unintended direction; inactive means score below 0.9.

In assay [1] the target is Adenosine receptor A1 (Bos taurus) (UniProt P28190). Description: NVS_GPCR_bAdoR_NonSelective: NovaScreen (NVS) G Protein-Coupled Receptor Assay for bovine Adenosine Receptor (AdoR), Non-selective Binding (AID 2283244). The gist of the method: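 Bovine striatal membranes, radioligand displacement binding, 1 h after dosing, filter-based scintillation counting. Screened in duplicate at 25 uM, then concentration-response up to 50 uM; loss of specific binding relative to DMSO.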

In assay [2] the test system is guinea pig Leukotriene B4 Receptor (LTB4), gene 100379538. Description: NVS_GPCR_gLTB4: NovaScreen (NVS) G Protein-Coupled Receptor Assay for guinea pig Leukotriene B4 Receptor (LTB4) (AID 2283247). The gist of the method: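 Radioligand displacement on guinea pig spleen membranes, filter-based scintillation counting 2 h after dosing. Primary duplicate single point at 25 uM; hits over threshold (e.g. 30% inhibition) run in concentration-response up to 50 uM, DMSO baseline.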

Assay [3] has as its target guinea pig Opioid, Kappa 1 Receptor (OpiateK), OPRK1 (gene 100135587) (UniProt P41144). Description: NVS_GPCR_gOpiateK: NovaScreen (NVS) G Protein-Coupled Receptor Assay for guinea pig Opioid, Kappa 1 Receptor (OpiateK) (AID 2283252).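 Further: active means reduced radioligand binding relative to DMSO.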 The procedure, abridged: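 Signal is scintillation counts of filter-trapped radioligand bound to guinea pig cerebellar membrane receptor, measured 2 hours post-dosing. Activity is loss of binding versus DMSO, first at 25 uM in duplicate, then as concentration series for actives.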

In assay [4] the target is human Serotonin, 5-Hydroxytryptamine Receptor 6 (5HT6), HTR6 (gene 3362) (UniProt P50406). Kind of assay: NVS_GPCR_h5HT6: NovaScreen (NVS) G Protein-Coupled Receptor Assay for human Serotonin, 5-Hydroxytryptamine Receptor 6 (5HT6) (AID 2283253). The procedure, abridged:
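Radioligand binding to 5HT6 in HEK293-derived membranes, cell-free, 1 h after dosing; bound ligand measured by filter-based scintillation counting. Primary screen in duplicate at 25 uM; actives retested in concentration series.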

Assay [5] deals with human Adenosine A1 Receptor (AdoRA1), ADORA1 (gene 134) (UniProt P30542). Description: NVS_GPCR_hAdoRA1: NovaScreen (NVS) G Protein-Coupled Receptor Assay for human Adenosine A1 Receptor (AdoRA1) (AID 2283254). The gist of the method:
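Membranes from human cortical tissue were incubated with radioligand and test chemical for 1 hour, then filtered and counted. Activity was taken as signal loss relative to DMSO, screened at 25 uM in duplicate before concentration-response follow-up.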

Assay [6] addresses human Serotonin, 5-Hydroxytryptamine Receptor 7 (5HT7), HTR7 (gene 3363) (UniProt P34969). Description: NVS_GPCR_h5HT7: NovaScreen (NVS) G Protein-Coupled Receptor Assay for human Serotonin, 5-Hydroxytryptamine Receptor 7 (5HT7) (AID 2283255).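 Further: hits reduce specific radioligand binding relative to DMSO.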 The procedure, abridged: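 Radioligand displacement on membranes from CHO cells expressing human 5HT7, 1 h incubation, filter-based scintillation counting. Primary screen used a single 25 uM concentration in duplicate; actives were followed up in concentration series.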

In assay [7] the target is human Adenosine A2a Receptor (AdoRA2a), ADORA2A (gene 135) (UniProt P29274). Description: NVS_GPCR_hAdoRA2a: NovaScreen (NVS) G Protein-Coupled Receptor Assay for human Adenosine A2a Receptor (AdoRA2a) (AID 2283256). The gist of the method: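 Radioligand displacement on HEK293-derived membrane protein, cell-free; filter-based scintillation counting 1.5 hours after dosing, loss of signal vs DMSO. Single-point duplicate screen at 25 uM, actives retested in concentration series.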

Assay [8] has as its target human Adrenergic, Alpha 2A Receptor (Adra2A), ADRA2A (gene 150) (UniProt P08913). Description: NVS_GPCR_hAdra2A: NovaScreen (NVS) G Protein-Coupled Receptor Assay for human Adrenergic, Alpha 2A Receptor (Adra2A) (AID 2283257). The procedure, abridged:
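Radioligand filter-binding was run on HT29-derived membranes, cell-free, read by scintillation counting 1 h after dosing. Primary screening was in duplicate at 25 uM, with concentration series in follow-up. Loss of signal versus DMSO indicates displacement.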

For assay [9], the target named is human Adrenergic, Alpha 2c Receptor (Adra2C), ADRA2C (gene 152) (UniProt P18825). Kind of assay: NVS_GPCR_hAdra2C: NovaScreen (NVS) G Protein-Coupled Receptor Assay for human Adrenergic, Alpha 2c Receptor (Adra2C) (AID 2283259). The procedure, abridged:
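Radioligand binding on Sf9-expressed receptor membranes, 1 h after chemical dosing, filter-based scintillation read-out. Loss of binding fitted positively versus DMSO; primary duplicate screen at 25 uM, actives retested in concentration series.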

Assay [10] deals with Type-1 angiotensin II receptor (Homo sapiens) (UniProt P30556). Description: NVS_GPCR_hAT1: NovaScreen (NVS) G Protein-Coupled Receptor Assay for human Angiotensin II receptor type 1 (AT1) (AID 2283263). The procedure, abridged:
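Membranes from KAN-TS cells; radioligand competitive displacement, 3 h, filtration and scintillation counting. Single-point duplicate screen at 25 uM, then concentration-response up to 50 uM for hits; loss of signal fitted versus DMSO.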

The subject of assay [11] is rat Monoamine Oxidase, MAO-A, Central (MAOAC), gene 29253. Kind of assay: NVS_ENZ_rMAOAC: NovaScreen (NVS) Enzymatic Assay for rat Monoamine Oxidase, MAO-A, Central (MAOAC) (AID 2283243).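 Further: potency refers to inhibition seen as signal drop below DMSO baseline.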 The gist of the method: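 Steps: rat brain protein extract dosed with test chemical (25 uM, duplicate, primary); incubated 1.5 h; radiolabelled product separated from substrate and counted. Signal loss versus DMSO scored as inhibition.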

For assay [12], the target named is sheep Cyclooxygenase-1 (Cox1), PTGS1 (gene 443551) (UniProt P05979). Description: NVS_ENZ_oCOX1: NovaScreen (NVS) Enzymatic Assay for sheep Cyclooxygenase-1 (Cox1) (AID 2283239).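 Further: actives reduce cyclooxygenase activity so potencies are for inhibitors.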 The gist of the method:
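Cell-free colorimetric assay of enzyme activity in a native extract of ovine seminal vesicles. Absorbance was read 0.66 hour after compound addition. Loss of signal relative to the DMSO negative control was scored, with actives from the 25 uM duplicate primary screen retested in concentration series.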

Assay [13] deals with human Adrenergic, Beta 1 Receptor (Adrb1), ADRB1 (gene 153) (UniProt P08588). Description: NVS_GPCR_hAdrb1: NovaScreen (NVS) G Protein-Coupled Receptor Assay for human Adrenergic, Beta 1 Receptor (Adrb1) (AID 2283258). The gist of the method: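 Cell-free radioligand displacement on receptor from human neuroepithelioma cells; 2 h after dosing, filter-based scintillation counting. Primary screen in duplicate at 25 uM, actives retested in concentration series; loss of signal vs DMSO baseline.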

Assay [14] deals with human Dopamine Receptor D2 (DRD2), DRD2 (gene 1813) (UniProt P14416). Kind of assay: NVS_GPCR_hDRD2s: NovaScreen (NVS) G Protein-Coupled Receptor Assay for human Dopamine Receptor D2 (DRD2) (AID 2283266). The gist of the method: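 Radioligand displacement used human DRD2 membranes extracted from CHO cells and was read by filter-based scintillation counting after 1.5 hours. Primary screening was in duplicate at 25 uM. Loss of signal versus DMSO was fitted, with concentration series in follow-up.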

In assay [15] the target is rat Monoamine Oxidase, MAO-B, Peripheral (MAOBP), Maob (gene 25750) (UniProt P19643). Description: NVS_ENZ_rMAOBP: NovaScreen (NVS) Enzymatic Assay for rat Monoamine Oxidase, MAO-B, Peripheral (MAOBP) (AID 2283242).
In assay [16] the target is rat Monoamine Oxidase, MAO-B, Central (MAOBC), Maob (gene 25750) (UniProt P19643). Description: NVS_ENZ_rMAOBC: NovaScreen (NVS) Enzymatic Assay for rat Monoamine Oxidase, MAO-B, Central (MAOBC) (AID 2283238). The gist of the method:
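Compounds were first tested in duplicate at 25 uM against MAO-B from rat brain tissue; those passing the inhibition threshold were retested in concentration series up to 50 uM. Radiodetection by scintillation counting at 1.17 h, analysed against DMSO baseline.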

Assay [17] deals with Beta-2 adrenergic receptor (Homo sapiens) (UniProt P07550). Description: NVS_GPCR_hAdrb2: NovaScreen (NVS) G Protein-Coupled Receptor Assay for human Adrenergic, Beta 2 Receptor (Adrb2) (AID 2283261). The gist of the method: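 Filter-based radioligand binding using receptor prepared from CHO cells, 1 h incubation, scintillation counting. Primary screen in duplicate at 25 uM, actives retested in concentration series; loss of binding relative to DMSO.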

For assay [18], the target named is human Serotonin, 5-Hydroxytryptamine Receptor 5A (5HT5A), HTR5A (gene 3361) (UniProt P47898). Description: NVS_GPCR_h5HT5A: NovaScreen (NVS) G Protein-Coupled Receptor Assay for human Serotonin, 5-Hydroxytryptamine Receptor 5A (5HT5A) (AID 2283251). The gist of the method: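 Cell-free radioligand displacement binding on HEK293-derived membrane protein, 1 h incubation, filter-based scintillation counting. Primary screen in duplicate at 25 uM, actives followed in concentration series; loss of signal fitted versus DMSO.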

Chain of human Adenosine A2a Receptor (AdoRA2a), ADORA2A (gene 135) (P29274 whole entry, looked up): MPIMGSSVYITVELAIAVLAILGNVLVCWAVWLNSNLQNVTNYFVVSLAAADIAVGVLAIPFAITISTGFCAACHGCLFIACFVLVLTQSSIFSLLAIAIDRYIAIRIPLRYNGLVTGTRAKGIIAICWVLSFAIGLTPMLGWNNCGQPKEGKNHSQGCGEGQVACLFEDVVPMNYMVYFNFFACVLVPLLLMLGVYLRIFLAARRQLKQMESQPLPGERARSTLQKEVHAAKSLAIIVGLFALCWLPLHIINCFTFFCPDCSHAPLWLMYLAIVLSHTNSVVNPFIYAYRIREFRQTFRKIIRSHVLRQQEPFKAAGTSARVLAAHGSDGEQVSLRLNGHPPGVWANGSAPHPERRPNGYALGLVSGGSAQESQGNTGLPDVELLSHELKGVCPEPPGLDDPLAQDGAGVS
Chain of human Adrenergic, Alpha 2A Receptor (Adra2A), ADRA2A (gene 150) (P08913 whole entry, looked up): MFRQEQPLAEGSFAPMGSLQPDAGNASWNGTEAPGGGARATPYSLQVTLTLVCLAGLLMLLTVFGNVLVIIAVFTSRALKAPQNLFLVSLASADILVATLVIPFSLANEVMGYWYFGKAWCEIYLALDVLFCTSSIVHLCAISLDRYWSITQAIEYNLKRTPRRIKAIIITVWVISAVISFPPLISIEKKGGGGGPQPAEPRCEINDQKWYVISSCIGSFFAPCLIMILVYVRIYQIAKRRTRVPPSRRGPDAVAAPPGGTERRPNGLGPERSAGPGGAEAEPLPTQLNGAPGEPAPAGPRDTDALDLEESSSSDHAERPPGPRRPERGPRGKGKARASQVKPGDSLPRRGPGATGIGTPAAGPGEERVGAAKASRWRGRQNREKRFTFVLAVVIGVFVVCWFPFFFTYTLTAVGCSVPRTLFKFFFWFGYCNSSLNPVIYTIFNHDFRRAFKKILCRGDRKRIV
Chain of human Adrenergic, Beta 1 Receptor (Adrb1), ADRB1 (gene 153) (P08588 whole entry, looked up): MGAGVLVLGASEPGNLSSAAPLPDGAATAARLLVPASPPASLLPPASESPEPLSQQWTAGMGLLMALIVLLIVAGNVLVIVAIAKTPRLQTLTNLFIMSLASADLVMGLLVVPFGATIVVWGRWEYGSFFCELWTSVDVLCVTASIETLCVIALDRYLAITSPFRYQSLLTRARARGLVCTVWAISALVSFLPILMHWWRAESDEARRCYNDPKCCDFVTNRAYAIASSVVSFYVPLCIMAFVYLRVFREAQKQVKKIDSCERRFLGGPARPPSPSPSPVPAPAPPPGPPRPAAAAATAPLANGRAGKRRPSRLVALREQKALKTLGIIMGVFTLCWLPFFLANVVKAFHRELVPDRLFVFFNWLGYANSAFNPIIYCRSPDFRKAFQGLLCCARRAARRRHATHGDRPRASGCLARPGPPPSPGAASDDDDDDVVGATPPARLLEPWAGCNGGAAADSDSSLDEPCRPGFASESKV
Chain of human Adenosine A1 Receptor (AdoRA1), ADORA1 (gene 134) (P30542 whole entry, looked up): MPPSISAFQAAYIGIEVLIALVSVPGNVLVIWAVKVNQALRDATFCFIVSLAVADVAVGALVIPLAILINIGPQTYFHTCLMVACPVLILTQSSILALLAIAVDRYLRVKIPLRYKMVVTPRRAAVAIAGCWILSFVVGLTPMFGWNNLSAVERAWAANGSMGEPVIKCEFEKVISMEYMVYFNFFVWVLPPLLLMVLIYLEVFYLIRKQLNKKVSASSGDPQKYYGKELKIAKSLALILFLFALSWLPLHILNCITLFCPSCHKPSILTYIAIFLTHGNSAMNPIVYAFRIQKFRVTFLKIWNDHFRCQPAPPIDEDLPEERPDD
Chain of human Dopamine Receptor D2 (DRD2), DRD2 (gene 1813) (P14416 whole entry, looked up): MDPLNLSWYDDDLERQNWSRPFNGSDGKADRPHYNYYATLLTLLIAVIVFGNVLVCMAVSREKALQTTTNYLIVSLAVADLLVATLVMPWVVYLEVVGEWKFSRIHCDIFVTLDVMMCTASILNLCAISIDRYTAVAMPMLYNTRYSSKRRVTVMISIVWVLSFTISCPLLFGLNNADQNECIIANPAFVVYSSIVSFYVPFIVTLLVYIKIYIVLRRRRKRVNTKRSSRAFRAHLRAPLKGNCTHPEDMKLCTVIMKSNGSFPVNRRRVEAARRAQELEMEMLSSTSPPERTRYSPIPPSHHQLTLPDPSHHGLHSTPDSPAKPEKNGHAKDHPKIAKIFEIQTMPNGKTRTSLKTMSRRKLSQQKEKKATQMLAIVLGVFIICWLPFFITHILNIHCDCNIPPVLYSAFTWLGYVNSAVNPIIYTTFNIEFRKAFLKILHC
Chain of Adenosine receptor A1 (Bos taurus) (P28190 whole entry, looked up): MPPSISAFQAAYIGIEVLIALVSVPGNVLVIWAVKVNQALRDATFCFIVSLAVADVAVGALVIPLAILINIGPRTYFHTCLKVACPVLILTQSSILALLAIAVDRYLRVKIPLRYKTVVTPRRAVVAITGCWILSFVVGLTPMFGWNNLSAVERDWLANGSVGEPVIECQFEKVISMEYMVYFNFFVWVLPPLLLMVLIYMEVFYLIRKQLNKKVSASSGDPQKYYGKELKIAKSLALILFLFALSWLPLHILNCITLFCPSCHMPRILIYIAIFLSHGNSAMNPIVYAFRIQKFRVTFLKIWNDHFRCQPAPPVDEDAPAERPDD
Chain of human Adrenergic, Alpha 2c Receptor (Adra2C), ADRA2C (gene 152) (P18825 whole entry, looked up): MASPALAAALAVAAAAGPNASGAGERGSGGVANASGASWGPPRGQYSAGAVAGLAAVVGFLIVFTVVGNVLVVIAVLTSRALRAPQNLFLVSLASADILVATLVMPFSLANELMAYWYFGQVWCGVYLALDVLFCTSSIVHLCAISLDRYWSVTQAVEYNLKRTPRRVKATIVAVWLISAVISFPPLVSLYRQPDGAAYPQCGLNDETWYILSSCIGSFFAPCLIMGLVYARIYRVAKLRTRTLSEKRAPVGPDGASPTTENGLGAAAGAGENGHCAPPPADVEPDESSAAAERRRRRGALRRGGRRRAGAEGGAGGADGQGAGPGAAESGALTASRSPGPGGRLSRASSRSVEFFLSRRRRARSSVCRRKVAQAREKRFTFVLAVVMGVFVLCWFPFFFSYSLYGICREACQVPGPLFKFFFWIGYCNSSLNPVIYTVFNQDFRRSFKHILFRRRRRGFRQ
Chain of Type-1 angiotensin II receptor (Homo sapiens) (P30556 whole entry, looked up): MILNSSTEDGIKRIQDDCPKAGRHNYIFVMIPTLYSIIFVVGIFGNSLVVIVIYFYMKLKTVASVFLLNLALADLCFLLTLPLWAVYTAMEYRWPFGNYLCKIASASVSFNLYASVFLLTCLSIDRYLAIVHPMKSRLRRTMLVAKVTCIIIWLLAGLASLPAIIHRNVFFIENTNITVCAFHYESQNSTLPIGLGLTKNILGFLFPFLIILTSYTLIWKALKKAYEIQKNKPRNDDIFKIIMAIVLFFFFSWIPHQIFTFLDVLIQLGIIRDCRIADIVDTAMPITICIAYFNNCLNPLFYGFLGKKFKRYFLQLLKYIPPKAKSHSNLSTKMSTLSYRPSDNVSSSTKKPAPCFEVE
Chain of sheep Cyclooxygenase-1 (Cox1), PTGS1 (gene 443551) (P05979 whole entry, looked up): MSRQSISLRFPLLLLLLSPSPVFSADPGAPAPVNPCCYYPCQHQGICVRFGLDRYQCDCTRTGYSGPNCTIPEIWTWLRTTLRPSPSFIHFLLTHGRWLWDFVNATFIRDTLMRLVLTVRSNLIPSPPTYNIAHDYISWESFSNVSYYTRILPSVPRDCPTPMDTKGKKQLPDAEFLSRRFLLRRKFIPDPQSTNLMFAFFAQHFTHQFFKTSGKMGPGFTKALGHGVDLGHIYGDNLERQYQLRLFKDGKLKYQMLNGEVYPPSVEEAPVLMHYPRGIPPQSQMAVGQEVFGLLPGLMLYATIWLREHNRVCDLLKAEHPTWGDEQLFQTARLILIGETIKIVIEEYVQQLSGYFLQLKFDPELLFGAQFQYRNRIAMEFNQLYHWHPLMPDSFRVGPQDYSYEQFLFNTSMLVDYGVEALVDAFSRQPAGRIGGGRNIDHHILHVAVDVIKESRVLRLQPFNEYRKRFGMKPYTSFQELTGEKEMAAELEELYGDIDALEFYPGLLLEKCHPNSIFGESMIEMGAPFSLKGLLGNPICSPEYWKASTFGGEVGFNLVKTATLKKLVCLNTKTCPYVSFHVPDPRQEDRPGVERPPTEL
Chain of Beta-2 adrenergic receptor (Homo sapiens) (P07550 whole entry, looked up): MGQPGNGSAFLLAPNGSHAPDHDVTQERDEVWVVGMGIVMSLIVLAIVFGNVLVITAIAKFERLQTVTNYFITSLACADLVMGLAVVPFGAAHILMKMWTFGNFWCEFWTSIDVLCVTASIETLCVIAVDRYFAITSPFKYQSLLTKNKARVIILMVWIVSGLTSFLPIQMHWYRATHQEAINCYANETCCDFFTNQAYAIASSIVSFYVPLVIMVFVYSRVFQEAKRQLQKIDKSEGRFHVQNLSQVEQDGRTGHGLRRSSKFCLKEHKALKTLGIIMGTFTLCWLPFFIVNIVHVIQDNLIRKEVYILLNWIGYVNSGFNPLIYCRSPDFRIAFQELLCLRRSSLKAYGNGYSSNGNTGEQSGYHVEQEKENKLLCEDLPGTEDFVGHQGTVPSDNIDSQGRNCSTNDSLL
Chain of human Serotonin, 5-Hydroxytryptamine Receptor 6 (5HT6), HTR6 (gene 3362) (P50406 whole entry, looked up): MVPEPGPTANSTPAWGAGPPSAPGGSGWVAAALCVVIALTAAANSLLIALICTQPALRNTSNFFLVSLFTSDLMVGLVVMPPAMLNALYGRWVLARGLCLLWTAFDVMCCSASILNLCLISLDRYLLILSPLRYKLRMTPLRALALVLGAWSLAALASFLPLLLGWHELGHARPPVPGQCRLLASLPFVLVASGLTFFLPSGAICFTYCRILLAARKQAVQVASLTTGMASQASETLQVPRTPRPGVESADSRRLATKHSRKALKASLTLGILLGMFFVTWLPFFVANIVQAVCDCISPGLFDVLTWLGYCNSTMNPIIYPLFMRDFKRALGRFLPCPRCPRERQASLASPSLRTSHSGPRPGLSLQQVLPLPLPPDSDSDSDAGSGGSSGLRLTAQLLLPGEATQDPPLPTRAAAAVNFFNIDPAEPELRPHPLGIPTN

`CSC(C)(C)C=NO`: the outcome in assay [1], in assay [2], in assay [3], in assay [4], in assay [5] and in assay [6] was inactive. Besides, the result in [7], in assay [8], in [9] and in assay [10] was inactive.
For `CC(=O)c1ccc(-c2ccccc2)cc1`, in [11], the concentration at half-maximal activity (AC50) is 18.6 µM (active).
`CC(Cc1ccc(OCC(=O)O)cc1)NCC(O)c1csc(C(F)(F)F)n1` (stereo not given): the AC50 in assay [8] is 25 µM (active).
Regarding `CCOP(=S)(OCC)SCS(=O)(=O)CC`, the AC50 in assay [11] was 7.29 µM (active).
As for `O=[N+]([O-])c1cc(Cl)ccc1Cl`, the compound was called inactive in [7].
As to `CCOP(=S)(S)OCC`, the outcome in assay [12] was inactive.
On to `CCCN(CCC)c1c([N+](=O)[O-])cc(C(C)C)cc1[N+](=O)[O-]`, for which the result in assay [1], in assay [13] and in [14] was inactive.
As to `Cc1ccc2c(c1N)C(=O)c1ccccc1C2=O`, the AC50 in [11] is 25 µM (active); in [5], 16.3 µM (active); in assay [7], 4.77 µM (active).
`Oc1ccc(I)cc1`: in assay [11], the AC50 is 19.9 µM (active).
Take `N#Cc1c(-c2ccc(Cl)cc2)[nH]c(C(F)(F)F)c1Br`: the compound was called inactive in [7].
`CCOC(=O)c1ccccc1C(=O)OCC`: the compound was called inactive in [15]. In addition, the AC50 in assay [11] is 15.2 µM (active).
On to `ClC(Cl)(Cl)c1ccccc1`, for which the compound was called inactive in assay [16].
As to `ClC1=C(Cl)C2(Cl)C3C(Cl)C(Cl)CC3C1(Cl)C2(Cl)Cl` (stereo not given), the compound was called inactive in [17] and in assay [14].
On to `CCCCN(CCCC)SN(C)C(=O)Oc1cccc2c1OC(C)(C)C2`, for which the compound was called inactive in assay [18] and in assay [13].
